# Experimental data: PubChem BioAssay (EPA / NIEHS)
# Inconclusive results are not listed. The source made the active and inactive calls. How the source made its calls: active means hit-call score of the fitted dose curve at least 0.9, where 1 is the maximum; inconclusive means response in the unintended direction; inactive means score below 0.9.
# Experiment: ACEA_ER_80hr: ACEA Biosciences xCELLigence Real-Time Cell Analysis on Estrogen Receptor Agonism for Proliferation (AID 2282667)
# Details: T47D proliferation, impedance (xCELLigence), 80 h
# Method in brief: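 T47D human breast cells were seeded on electrode plates, monitored overnight, then exposed continuously to compounds in eight-point 1:4 dilutions from 100 uM (max 0.5% DMSO). Impedance-based growth was read at 80 h, fitted upward relative to DMSO.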
Compound,outcome,AC50
CCCCC(CC)COCCO (configuration not stated),inactive,
CCCCOCCOCCO,inactive,
NC(=O)c1cccnc1,inactive,
CC1=CC(=O)[C@H]2C[C@@H]1C2(C)C,inactive,
CC(=O)CC(C)(C)C1CCCCC1,inactive,
CCCC1CCOC(C)S1 (configuration not stated),inactive,
OCCN1CCOCC1,inactive,
O=C1CCCCCCCCCCCC(=O)OCCO1,inactive,
CC(C)Cc1ccccc1,inactive,
CC1=CCC(C(C)(C)O)CC1 (configuration not stated),inactive,
C=COCC1CCC(COC=C)CC1 (configuration not stated),inactive,
CN(C)CCC=C1c2ccccc2CCc2ccccc21,,124 nM (active)
CC/C=C\CCCCO,inactive,
C=CCCCCCCCCC(=O)OCC,inactive,
CCCCCC(=O)O[C@]1(C(C)=O)CC[C@H]2[C@@H]3CCC4=CC(=O)CC[C@]4(C)[C@H]3CC[C@@]21C,,5.01 nM (active)
CCCCCCCCCCCCCC(=O)OCC,inactive,
O=C1OCc2ccccc21,inactive,
C=C(F)C(=O)OC(C(F)(F)F)C(F)(F)F,inactive,
O=C(C=Cc1ccccc1)OCCCc1ccccc1,inactive,

Compound,outcome,AC50
CC(C)(C)c1ccc(S)cc1,inactive,
FC(F)(F)c1ccc(Cl)c(Cl)c1,inactive,
C[N+](C)(C)CCO,inactive,
CCCCCCCCCC(=O)OCC,inactive,
CC1=CC(O)CC(C)(C)C1 (configuration not stated),inactive,
CC(=O)c1ccc(O)cc1,inactive,
CCC(C)COC(=O)CC(C)C (configuration not stated),inactive,
CC(=O)N(C)C,inactive,
O=C1Cc2ccccc2C1,inactive,
CC(C)=CCCC(C)=CC(=O)O,inactive,
CCCCCC1CCC(=O)O1 (configuration not stated),inactive,
CC(=O)CCC(=O)O,inactive,
C=CCS(=O)(=O)O,inactive,
O=C(OCc1ccccc1)c1ccccc1O,inactive,
Cc1cccc(C)c1,inactive,
CC/C=C\C#N,inactive,
NC(N)=S,,1290 nM (active)
O=C(Nc1cccc(Cl)c1)OCC#CCCl,inactive,
